Experimental data from the supplement of paper PMC12808144.

test system: Mel-DCC-11-R; assay: cell viability relative to DMSO control (fraction of DMSO control); higher = less cytotoxic, active = 0.8 or less; details: 1 µM; 120 h; vemurafenib co-treatment 0 µM
Procedure: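 Same 315-drug TargetMol library at 1 µM in duplicate, 120 h, ATPlite luminescence normalised to DMSO controls, on the vemurafenib-resistant subline Mel-DCC-11-R cultured alone or with 8 µM vemurafenib co-treatment (Mel-DCC-11-R + V).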

SMILES | cell viability
Cc1ncc(CNC(=O)N(CCCl)N=O)c(N)n1.Cl [Nimustine Hydrochloride] | 1.1 (inactive)
O=P1(NCCCl)OCCCN1CCCl (stereo unspecified) [Ifosfamide] | 0.968 (inactive)
COc1cc([C@@H]2c3cc4c(cc3[C@H](O)[C@H]3COC(=O)[C@H]23)OCO4)cc(OC)c1OC [Podophyllotoxin] | 0.575 (active)

same assay, conditions: 1 µM; 120 h; vemurafenib co-treatment 8 µM

SMILES | cell viability
Cc1ncc(CNC(=O)N(CCCl)N=O)c(N)n1.Cl [Nimustine Hydrochloride] | 0.991 (inactive)
O=P1(NCCCl)OCCCN1CCCl (stereo unspecified) [Ifosfamide] | 1 (inactive)
COc1cc([C@@H]2c3cc4c(cc3[C@H](O)[C@H]3COC(=O)[C@H]23)OCO4)cc(OC)c1OC [Podophyllotoxin] | 0.407 (active)
